In PubChem BioAssay AID977607 (Broad Institute, 2014):
Among all 1,500 compounds or so, about 460 (31%) were called active. Another 1% or so got no clear call; they are omitted.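 How the source made its calls: active means curve reaches 40% activation over neutral controls at an AC40 no higher than the top valid tested concentration; inconclusive means no clear call, values can overlap the other calls; inactive means signal moving opposite to the expected increase, and the rest.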 These entries were drawn from the full list. Entries with a potency or affinity are not part of this list.

experiment: activators of glucose-dependent insulin secretion, dose response, cell-based, INS-1E, Gaussia luciferase, luminescence, cherry-pick, set 2 (AID 977607); conditions: INS-1E GLuc insulin secretion reporter, 2-3 h, active compounds read high; at 35 µM, 100% = signal doubled over neutral wells unless noted;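 further: 0% = median of the plate neutral control wells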

Max activation, inactive:
COc1ccccc1C(OC(=O)c1cccs1)C(=O)NCC1CCCO1 (stereo unspecified) -15.4% [at 0.015 µM, 100% = signal doubled over neutral wells], Cc1cccc(C2N=C(N)Nc3nc4ccccc4n32)c1 (stereo unspecified) -24% [at 0.005 µM, 100% = signal doubled over neutral wells], O=C(Cc1c[nH]c2ccccc12)N[C@@H](Cc1c[nH]c2ccccc12)C(=O)O 39.3% [at 0.135 µM, 100% = signal doubled over neutral wells], C=CCn1c(O)c(N=NC(=O)CNC(=O)c2ccco2)c2ccccc21 10.5%, O=C1NC(c2ccccc2)c2c(-c3ccccc3)n[nH]c21 (stereo unspecified) -9.3% [at 0.005 µM, 100% = signal doubled over neutral wells], O=c1[nH]nc(-c2cccs2)c2ccccc12 31.3%, CCCc1cc(=O)n2[nH]c(C)c(-c3ccc(Cl)cc3)c2n1 24.5% [at 0.0016 µM, 100% = signal doubled over neutral wells], O=C(Nc1ccccc1)Nc1nnc(-c2cccs2)s1 -23.9% [at 11 µM, 100% = signal doubled over neutral wells], CCc1nnc(NC(=O)C(c2ccccc2)c2ccccc2)s1 -21.5%, O=S(=O)(Nc1ncnc2sc3c(c12)CCC3)c1cc(F)ccc1F 30.2% [at 0.135 µM, 100% = signal doubled over neutral wells], NC(=O)c1ccc2nc(-c3ccccc3)c(-c3ccccc3)nc2c1 28.4%, CCOC(=O)Cn1c(=O)n(Cc2ccccc2)c(=O)c2cccnc21 -12.9% [at 0.0016 µM, 100% = signal doubled over neutral wells], O=C(O)CCCNC(=O)c1nn(Cc2ccccc2)c(=O)c2ccccc12 -18.7% [at 0.0016 µM, 100% = signal doubled over neutral wells], c1ccc(Oc2ccccc2-c2cc(NCCc3cccnc3)n3nccc3n2)cc1 -10.9% [at 0.046 µM, 100% = signal doubled over neutral wells], O=C(Nc1nnc(-c2ccc(Cl)cc2)o1)NC1CCCCC1 -20.9%, O=C(CCCC(=O)c1ccccc1)NCc1ccccc1 35.8% [at 3.8 µM, 100% = signal doubled over neutral wells]
